# According to PubChem BioAssay AID1117361 (Southern Research Institute, 2015):
# Out of some 3,600 compounds screened, about 900 (25%) were called active. A selection follows. Entries with a potency or affinity are not part of this list. Values without a mark were called inactive. The rule behind the calls is not given here.
# Target: Protein Tat (Human immunodeficiency virus type 1 group M subtype B (isolate HXB2)) (UniProt P04608)
# Experiment: HIV-1 Tat–TAR interaction blockers – biochemical, fluorescence polarization, FAM-labeled TAR RNA, counter-screen for Vif-APOBEC3G degradation inhibitor project, dose response (AID 1117361)
# Details: Tat-TAR RNA binding; series mostly up to 100 µM; inhibition: at the top concentration
SMILES,outcome,inhibition [%]
Cc1cc(C#N)c2ccccc2n1,inactive,–
Cc1c(-c2ccccc2)nc2ccccc2c1C(=O)O,–,10.2
CCCCOc1ccc(C(=O)OC(C)CN(C)C)cc1 (stereo not drawn),–,4.09
Clc1ncnc2scc(-c3ccccc3)c12,–,9.02
CCC(=O)Nc1cccc(Oc2nc(C)cc(C)c2C#N)c1,–,6.76
Cc1nn(Cc2ccccc2)c(C)c1NC(=O)c1cc(-c2ccc3c(c2)OCO3)on1,inactive,–
O=C(OCc1ccc(Cl)cc1)c1cnccn1,inactive,–
O=C(CN1CCN(c2nc(-c3ccccc3)cs2)CC1)Nc1ccc2c(c1)OCO2,inactive,–
NNC(=O)CCN1CCN(C(c2ccccc2)c2ccccc2)CC1,inactive,–
Cc1ccccc1CS(=O)(=O)CCC(=O)NCCN1CCN(c2cccc(Cl)c2)CC1,–,13.5
CCOC(=O)CSc1ncnc2c1cnn2-c1ccc(C)cc1,–,0.68
COc1ccc(-n2nnnc2-c2ccccc2)cc1,–,1.36
COc1cnc(SCc2c(Cl)cccc2Cl)nc1Cl,–,7.43
CC(NC(=O)CSc1nnc2n1CCCCC2)c1ccccc1Cl (stereo not drawn),–,2.47
Clc1c(-c2nnc3n2CCC3)sc2ccccc12,–,2.03
Cc1cc2cc3c(=O)[nH]c(=O)nc-3n(CC(O)C(O)C(O)CO)c2cc1C (stereo not drawn),–,23.7
CCCn1nc(NC(=O)c2ccccn2)c2cc3cc(C)ccc3nc21,inactive,–

SMILES,outcome,inhibition [%]
O=C1COc2ccc(C(=O)CSc3nnc(-c4cccs4)n3Cc3ccccc3)cc2N1,inactive,–
COc1cc2ccccc2cc1C(=O)N1CCN(c2ccccc2O)CC1,inactive,–
CCOCCNC(=O)c1ccccc1C(=O)NCCOCC,–,4.05
COc1ccc(Oc2nc(C)cc(C)c2C#N)cc1,inactive,–
COC(=O)COn1c(-n2nc(C)cc2C)nc2ccccc2c1=O,inactive,–
Cc1ccc(S(=O)(=O)n2ccc(=O)[nH]2)cc1,inactive,–
CCOC(=O)c1c(NC(=O)c2cc(CC(C)C)on2)sc(C(C)=O)c1C,inactive,–
CCN(CC)C(=O)c1sc(NC(=O)c2ccc3c(c2)OCO3)c(C#N)c1C,–,2.7
O=C(COC(=O)C12CC3CC(CC(Br)(C3)C1)C2)Nc1ccc2[nH]c(=O)[nH]c2c1,inactive,–
COc1cc(CC(=O)NCC(C)(C)N2CCOCC2)cc(OC)c1OC,–,7.68
CCC(Sc1nc(-c2ccccc2)cc(=O)[nH]1)C(=O)O (stereo not drawn),–,10.1
N#C/C=C\Oc1ccc(Cl)cc1N,–,13
COc1ccccc1OCCOc1ccccc1/C=N/n1cnnc1,inactive,–
Cc1c(C(=O)N2CCN(c3ccccc3F)CC2)sc2nc(-c3ccccc3)cn12,–,4.77
CN(c1ccc(C(=O)N2CCc3ccccc3C2)cc1)S(C)(=O)=O,inactive,–
COc1ccc(C)cc1NC(=O)COC(=O)CCC(=O)c1cccs1,inactive,–
